Shown are actives, neighbours in structure and some others; about 22% of the full set was active somewhere.
Pf growth 48h = Primary qHTS for delayed death inhibitors of the malarial parasite plastid, 48 hour incubation; P. falciparum luciferase growth in erythrocytes, 48 h; Potency, µM (top dose mostly 28.7 µM), inactives show top-dose activity change, negative = inhibition, usual class: inhibitors; 310,000 tested, 5.9% active; AID 504832, 2011; note: potency is the fitted concentration of half-maximal effect; % is set by controls: 0 for no effect and ±100 for the full control effect
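Growth was read as firefly luciferase luminescence after a 48 h, 37 C, 5% CO2 exposure of compounds to reporter-bearing P. falciparum cultures (0.1% parasitemia, 2% hematocrit final) in Albumax-supplemented RPMI 1640.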
Shiga inhibitor = A qHTS for Small Molecule Inhibitors of Shiga Toxin; Vero cells, Shiga toxin protein synthesis inhibition reporter; inhibition, % at 38.7 µM; 290,000 tested, 9.2% active; in the data active = inhibition mostly above about 28%, no sharp cut-off; inactive = mostly below about 43%; note: 0% is about no effect
LmPK inhibitor = qHTS Assay for Inhibitors of Leishmania Mexicana Pyruvate Kinase (LmPK) | Q27686 | purified LmPK, Kinase-Glo ATP luminescence, 1 h | Potency, µM (top dose mostly 57.5 µM), without a hit: at the highest dose activity change, negative = inhibition, usual class: inhibitors | 290,000 tested, 0.37% active | AID 1721, 2009; note: potency is the fitted concentration of half-maximal effect; % is set by controls: 0 for no effect and ±100 for the full control effect
Target sequence (Q27686 whole entry, looked up): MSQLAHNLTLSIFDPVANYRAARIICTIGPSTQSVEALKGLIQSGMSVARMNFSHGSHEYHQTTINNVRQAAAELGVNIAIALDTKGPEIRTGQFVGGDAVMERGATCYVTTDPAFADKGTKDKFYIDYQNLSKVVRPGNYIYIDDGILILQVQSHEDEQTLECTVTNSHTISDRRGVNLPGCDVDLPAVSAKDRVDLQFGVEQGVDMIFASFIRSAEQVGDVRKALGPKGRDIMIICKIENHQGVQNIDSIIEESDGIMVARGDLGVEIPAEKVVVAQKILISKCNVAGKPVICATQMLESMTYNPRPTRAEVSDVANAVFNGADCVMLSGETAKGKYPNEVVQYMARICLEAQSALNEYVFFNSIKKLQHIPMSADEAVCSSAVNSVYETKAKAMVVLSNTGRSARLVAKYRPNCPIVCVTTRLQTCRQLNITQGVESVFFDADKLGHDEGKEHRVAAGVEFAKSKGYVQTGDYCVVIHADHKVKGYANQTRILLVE
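Pyruvate kinase activity monitored as ATP production (luciferase luminescence). Conditions: 0.1 nM enzyme, 0.5 mM PEP, 0.1 mM ADP, 1 h, RT; normalized against uninhibited and no-enzyme wells.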
Pf growth 96h = Primary qHTS for delayed death inhibitors of the malarial parasite plastid, 96 hour incubation | P. falciparum luciferase reporter growth, 96 h | Potency, µM (highest dose often 28.7 µM), without a hit: at the highest dose activity change, negative = inhibition, hits mostly inhibitors | 320,000 tested, 6.9% active; note: potency is the fitted concentration of half-maximal effect; % is set by controls: 0 for no effect and ±100 for the full control effect
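P. falciparum expressing integrated firefly luciferase, in erythrocytes at 2% hematocrit, 0.05% parasitemia, incubated with compounds 96 h at 37 C, 5% CO2. Growth inhibition read as loss of luminescence; two-generation exposure targets delayed-death apicoplast inhibitors.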
Cycloheximide cs = Cycloheximide Counterscreen for Small Molecule Inhibitors of Shiga Toxin; AID 2314, 2010; max response, %; cell reporter, cycloheximide protein synthesis inhibition counterscreen; 300,000 tested, 12% active; in the data active = max response mostly above about 13%, no sharp cut-off; inactive = mostly below about 14%; note: read at 38.3 µM for the half of the compounds with a filed dose; 0% is about no effect
* hit, by the source's call; i = inactive; ? = inconclusive; nt = not tested or not shown; + = active, no number; [ ] = dose if it differs, or a comment. Unless noted, calls come from the whole dose curve; as a rule, active = well fitted inhibition curve with a large enough effect; inconclusive = small, poorly fitted or top-dose-only effect, or another doubt; inactive = no such curve, though single readings can be large or run the other way.

SMILES	Pf growth 48h	Shiga inhibitor	LmPK inhibitor	Pf growth 96h	Cycloheximide cs
COCCN(CC(=O)Nc1cc(Cl)ccc1-n1cncn1)Cc1nc2ccccc2c(=O)[nH]1	-11%	nt	nt	-10%	nt
CCOC(=O)CN(C(=O)Cn1nnc(-c2ccc(OC)cc2)n1)C(C(=O)NC1CCCC1)c1ccc(F)cc1 (centres undefined)	13µM*	8	0%	15µM*	-3
Cc1ccc(O)c(C(=O)CC(=O)c2cccc(F)c2)c1	?	61*	2%	nt	38*
Cn1c(NC(=O)c2cc(-c3ccc4c(c3)OCO4)nc3ccccc23)cc(=O)n(C)c1=O	1%	31	-11%	104%	43*
O=C(Nc1cccc(F)c1)Nc1ccnn1C1CCN(C(=O)c2ccccn2)CC1	-3%	42*	-4%	-10%	23*
COc1cccc(N2CCN(C(=S)NCCc3ccccc3)CC2)c1	-15%	23	0%	1%	-1
N#Cc1cc(-c2ccccc2)nn1-c1ccccc1	8%	16	25µM*	-5%	19
Cc1cc(C(=O)Nc2ccc(C(=O)O)cc2)c(C)o1	40%	9	-14%	-24%	6
COc1ccc(CC(=O)Nc2ccc(N(C)C)c3ccccc23)cc1	-10%	13	0%	-9%	-3
CN(CC(=O)Nc1cccc2ccccc12)C(=O)/C=C/c1cccs1	16%	-3	0%	43%	1
Cc1ccc(NC(=O)N2CCN(c3ncccc3C(F)(F)F)CC2)cc1	8.3µM*	26	-1%	13µM*	15*
O=C(CS(=O)(=O)c1ccc(F)cc1)Nc1nccs1	12%	nt	nt	21%	nt
CC(C)(C)c1ccc(N2C[C@@H](COc3ccc(C(=O)O)cc3)CC2=O)cc1	nt	25	nt	nt	11
N/C(=N\C(=S)Nc1ccccc1)c1ccccc1	220%	99*	5%	434%	40*
CC1CN(C(=O)Cn2cc(S(=O)(=O)CC(=O)N(C)c3ccccc3)c3ccccc32)CC(C)O1 (centres undefined)	-12%	-12	-6%	13µM*	-1
Cc1ccc(NC(=O)c2ccc3c(=O)n4c(nc3c2)CCCCC4)cc1F	-12%	21	11%	?	9
CCn1cc(C(=O)NCCC(C)C)c(=O)c2cc(F)c(N3CCN(C)CC3)cc21	?	-1	0%	?	-3
COc1cc2c(cc1OC)CN(C(=S)NC(=O)c1ccccc1)CC2	-17%	-3	-1%	?	1
CN(C(=O)COC(=O)c1nc(Cl)ccc1Cl)c1ccccc1	-3%	-14	-10%	?	-2
O=C(O)c1cccc(N=C2NC(=O)C(CO)(CO)S2)c1	31%	nt	7%	-15%	2
CCN(CC)c1ccc(/C=N/NC(=O)CC(C)C)cc1	7%	47*	7%	?	47*
CCn1cc(C(=O)O)c(=O)c2cc(F)c(N3CCN(C(=S)NC(=O)c4ccc(F)c(F)c4)CC3)cc21	6.6µM*	-10	?	1%	8
c1ccc2oc(-c3ccn[nH]3)cc2c1	111%	90*	-2%	83%	39*
Cc1oc(=O)c(NC(=O)c2cccc(Cl)c2)cc1C(=O)c1ccccc1	?	68*	-2%	49%	31*
O=C(Nc1csc(Cc2c(Cl)cccc2Cl)n1)NN1CCOCC1	-14%[0.00184 µM]	-15	2%	?	-6
SMILES	Pf growth 48h	Shiga inhibitor	LmPK inhibitor	Pf growth 96h	Cycloheximide cs
CC(N=c1ccccn1C(=O)Nc1ccc(Cl)cc1)c1ccco1 (centres undefined)	?	65*	7%	nt	49*
COc1cc(NC(=O)[C@@H]2CCCN2S(=O)(=O)c2cccc3cccnc23)cc(OC)c1OC	58%	nt	nt	89%	nt
CCOC(=O)N1CCN(S(=O)(=O)c2c(C(=O)N3CCCCC3)c(C)n(C)c2C)CC1	1%	-4	-9%	25%	-7
S=C(NC1CC1)N1CCc2ccccc2C1	6%	-2	0%	15%	-1
CCn1c(C)nc2cc(C(=O)N/N=C/c3ccccc3C)ccc21	-5%	133*	-2%	?	41*
CCCSc1nc(C)c(C(C)=O)cc1C#N	-9%	-11	5%	nt	-5
Cc1ccc(CNc2nc(N)c([N+](=O)[O-])c(NCCO)n2)cc1	?	22	-2%	8.3µM*	10
Cc1csc(NC(=O)/C=C/c2ccc3c(c2)OCO3)n1	161%	91*	0%	23%	74*

High-throughput results: PubChem BioAssay, National Center for Advancing Translational Sciences (NCATS)
